Tau fibril FP: inhibitors of human tau fibril formation; P10636; K18 P301L tau heparin fibrillization, Alexa594 FP, 6 h; Potency, µM (series often up to 57.7 µM), for the others: at the highest dose activity, negative = inhibition, most hits filed as inhibitors; hit rate 0.39% among 280,000; also: potency is read from the fitted curve at half-maximal effect; nearly all actives have a fitted effect of over 55% in size
Target sequence (P10636 561-689 P618L limits assumed): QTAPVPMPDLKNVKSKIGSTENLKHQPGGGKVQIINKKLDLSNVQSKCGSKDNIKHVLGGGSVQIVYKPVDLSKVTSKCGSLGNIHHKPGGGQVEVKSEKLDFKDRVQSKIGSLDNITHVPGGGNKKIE
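Heparin (20 uM) drove fibril formation of recombinant tau K18 P301L, 15 uM unlabeled with 0.24 uM Alexa 594 label, for 6 hr at 37 C in 100 mM sodium acetate pH 7. Fluorescence polarization (555/632 nm) read 1 hr after 30 uM ThT.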
Tau fluor counter: counter-screen for tau fibril formation inhibitors | tau K18 P301L Alexa594 fluorescence, heparin fibrillization | Potency, µM (top dose mostly 57.7 µM), inactives show at the highest dose activity change, negative = decrease | hit rate 0.93% among 280,000 | AID 1463; also: potency is read from the fitted curve at half-maximal effect; nearly all actives have a fitted effect of over 55% in size
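Human tau K18 P301L (15 uM unlabeled, 0.24 uM Alexa 594-labeled) in 100 mM sodium acetate pH 7 with 20 uM heparin, 6 hr at 37 C. ThT 30 uM added, 1 hr ambient; Alexa 594 FP and total fluorescence read at 555/632 nm.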
Sfp inh: inhibitors of Bacillus subtilis Sfp phosphopantetheinyl transferase; Q9F4F7; hit rate 3.5% among 310,000; Potency, µM, for inactives: largest response in the series, negative = inhibition, actives largely listed as inhibitors; AID 1490; Biochemical Sfp PPTase activity, qHTS;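 also: the enzyme is Sfp with the accession as filed and its product quenches rhodamine fluorescence; potency is read from the fitted curve at half-maximal effect; 0% = enzyme reaction without inhibitor and -100% = no enzyme wells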
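After 15 min at room temperature with compound, 15 nM Sfp received 5 uM rhodamine-CoA plus 12.5 uM BHQ-2-ybbR (50 mM Hepes pH 7.6, 10 mM MgCl2). Rate came from the fluorescence difference over 30 min, ex 525/em 598 nm.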
FBPA coupling cs: coupling enzyme interference in Giardia aldolase counter-screen; coupling enzyme system counterscreen, AmpLite Red fluorescence; activity change, negative = inhibition, % at 58.2 µM, hits read low; hit rate 0.67% among 290,000; AID 2472; in the data active = activity change below about -30%
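Compounds tested against the coupling enzymes alone at 57.5 uM final; readout was AmpLite Red fluorescence (525/598 nm) after 20 min at RT.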
Tau ThT inhib: blocks human tau fibril formation measured by thioflavin T; P10636; recombinant tau K18 P301L (four-repeat tau fragment), heparin-induced fibrillization, ThT fluorescence; Potency, µM (series often up to 57.4 µM), inactives show top-dose activity, negative = inhibition, hits mostly inhibitors; hit rate 2.1% among 270,000; AID 1460; also: potency is read from the fitted curve at half-maximal effect; nearly all actives have a fitted effect of over 55% in size
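Heparin-induced (20 uM) aggregation of recombinant human K18 P301L tau, 15 uM unlabeled with 0.24 uM labeled, pH 7 acetate buffer, 6 hr at 37 C with compound. Fibrils quantified by 30 uM ThT fluorescence after 1 hr ambient incubation.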
G9a inh: G9a (human) methyltransferase inhibition | Q96KQ7 | G9a H3K9 monomethylation, AlphaScreen, 2 h | Potency, µM (doses to about 102 µM), for the others: top-dose activity, negative = inhibition, usual class: inhibitors | hit rate 8.8% among 350,000 | AID 504332; also: potency is read from the fitted curve at half-maximal effect; nearly all actives have a fitted effect of over 75% in size
Target sequence (Q96KQ7 913-1193 limits assumed): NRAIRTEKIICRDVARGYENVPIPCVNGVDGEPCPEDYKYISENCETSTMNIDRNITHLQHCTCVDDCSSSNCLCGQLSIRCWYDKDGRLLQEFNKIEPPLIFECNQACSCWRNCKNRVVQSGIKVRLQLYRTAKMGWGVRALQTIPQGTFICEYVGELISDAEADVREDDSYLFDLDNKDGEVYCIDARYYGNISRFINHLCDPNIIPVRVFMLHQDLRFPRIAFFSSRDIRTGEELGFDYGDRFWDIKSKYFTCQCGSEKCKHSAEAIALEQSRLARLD
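Signal arises when biotinylated H3K9 peptide, once monomethylated, bridges streptavidin donor and antibody-captured acceptor beads. Enzyme at 20 nM was preincubated 15 min with test compounds; peptide 500 nM and SAM 20 uM then reacted for 2 h.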
* = called active by the depositor; ? = inconclusive; . = no result given; ! = a repeat was not active; [ ] = dose if it differs, or a comment. In the library only some 11% were active in any assay of this set; here they are far more common. Unless noted, calls follow the shape of the dose curve; as a rule, active = well fitted curve in the direction sought with a large enough effect; inconclusive = small, poorly fitted or top-dose-only effect, or another doubt; inactive = no such curve, though single readings can be large; an effect the other way counts as inactive or inconclusive. Unless noted, % is scaled to controls: 0 for no effect and ±100 for the full control effect.

SMILES	Tau fibril FP	Tau fluor counter	Sfp inh	FBPA coupling cs	Tau ThT inhib	G9a inh
Cc1c(Cl)cccc1NC(=O)CCNC(=O)N1CC(=O)Nc2ccccc21	.	.	0%	2	.	17%
CC(=O)NNC(=S)NC(=O)c1cccc([N+](=O)[O-])c1	2%	4%	11µM*	1	-8%	?
CC(C)(C)NC(=O)C(c1ccncc1)N(C(=O)Cn1nnc(-c2ccc(F)cc2)n1)c1ccccc1 (stereo not given)	11%[2.34 µM]	-6%[2.34 µM]	20µM*	-9	7%	22µM*
COc1ccc(C(=O)/C=C/c2ccccc2)c(O)c1	14%	1%	20µM*	0	?	?
Cc1cc(C(c2nnnn2Cc2ccccc2)N2CCOCC2)c(C)n1-c1ccc2c(c1)OCO2 (stereo not given)	-3%	-16%	28µM*	-5	?	40µM*
Cc1ccc(C(C[N+](=O)[O-])Sc2ccc(N)cc2)cc1 (stereo not given)	?	?	5.6µM*	3	18µM*	40µM*
CN1CCN(c2ncc3nc(CCc4ccccc4)c(=O)n(Cc4ccc(F)cc4)c3n2)CC1	.	.	-14%	5	.	-9%[12.7 µM]
Cc1ccc(OCc2n[nH]c(=S)n2-c2ccc(Br)cc2)cc1	.	.	16%	7	.	2%[0.501 µM]
O=C(c1ccc(CS(=O)(=O)c2c(Cl)cccc2Cl)o1)N1CCN(c2ccccc2)CC1	6%	-23%	.	.	-7%	-47%[59 µM]
CCn1c(COc2ccc(C(C)C)cc2)nnc1SCC(=O)Nc1nccs1	-6%	0%	19%	3	-9%	10µM*
CCn1c(SCC(=O)c2ccc(CNC(C)=O)o2)nnc1-c1cccs1	3%	2%	50µM*	-1	-6%	18µM*
O=C(c1cccs1)N1CCN(C/C=C/c2ccccc2)CC1	0%	-10%	1%	3	-3%	-2%[2.33 µM]
Cc1ccc2c(c1)c1nnc(SCC(=O)Nc3cccc(Cl)c3C)nc1n2CC(=O)O	2%	4%	-22%	13	-16%	?
CSc1nc2nc3c(cc2c(=O)n1-c1ccc(C)cc1)COC(C)(C)C3	12%	0%	-6%	-7	-3%	?
Cc1ccc(-c2nonc2NC(=O)c2ccc(F)cc2)cc1C	2%	6%	.	.	5%	-4%[59 µM]
COC(=O)C1=C(C)N(Cc2ccccc2)C(=NCc2cc(OC)c(OC)c(OC)c2)N[C@H]1c1cccc(F)c1	.	.	-12%	-2	.	7%[12.7 µM]
COC(=O)NC(/C(C(=O)OC)=C(\C)NCc1ccccc1)c1ccc2ccccc2c1 (stereo not given)	5%[11.6 µM]	-11%[11.6 µM]	-28%	-14	?	.
Cc1c(Cl)cccc1NC(=S)Nc1ccc2[nH]c(=O)[nH]c2c1	1%	?	56µM*	-8	?	15%[12.7 µM]
O=C(CN1CCN(S(=O)(=O)c2ccc(Cl)cc2)CC1)Nc1ccc2c(c1)OCO2	1%	-6%	2%	1	-3%	-18%
O=C(NNC1CC(=O)N(c2ccccc2)C1=O)c1ccc(COc2ccccc2Cl)o1 (stereo not given)	15%	-1%	6%	-1	-1%	13%[59 µM]
CC(=O)OC1OCCOC1NC(=S)NCc1ccco1 (stereo not given)	-7%	-7%	22µM*	-3	?	.
Cc1[nH]c2ccccc2c1/C=N/Nc1cccc(C(=O)O)c1	-8%	?	0%	-1	13µM*	4µM*
Cc1c(Cc2ccccc2)sc(/N=C/c2ccc3ccccc3c2)c1C(N)=O	3%	-19%	-25%	-2	-16%	20µM*
COC(=O)c1c(NC(=O)Cn2cnc([N+](=O)[O-])n2)sc2c1CCC(C)C2 (stereo not given)	3%	0%	32µM*	-13	3%	8.9µM*
c1cc(C2CCN(Cc3nc(-c4ccc5c(c4)OCO5)no3)CC2)ccn1	-2%	-12%	-7%	3	-21%	3.5µM*
SMILES	Tau fibril FP	Tau fluor counter	Sfp inh	FBPA coupling cs	Tau ThT inhib	G9a inh
O=C1CCCCC1c1cccc2ccccc12 (stereo not given)	.	.	11%	-1	.	4%[59 µM]
COc1cc2oc(=O)cc(-c3ccc(-c4ccc(O)cc4)cc3)c2c(OC)c1OC	?	10µM*[quencher]	-24%	7	?	4%[59 µM]
Cn1c(=O)c2ncn(CC(=O)NCCOc3ccc(C(C)(C)C)cc3)c2n(C)c1=O	-5%	-7%	-9%	5	-8%	40µM*
CC1(C)CC(=O)C=C(c2ccc(F)nc2)C1	.	.	.	.	.	13%[0.501 µM]
Cc1ccc(C(c2nnnn2CS(=O)(=O)c2ccc(C)cc2)N2CCN(c3ncccn3)CC2)cc1 (stereo not given)	7%	-13%	14%	-3	-10%	-5%[59 µM]
COc1ccc(-c2nc3cc(C(C)C)ccc3o2)cc1NC(=O)COc1ccc(C)cc1C	0%	-1%	.	.	6%	20%[59 µM]
Cc1ccc(C2=NN=C(NC(=O)CSc3nc(C)cc(C)n3)SC2)cc1	?	-18%	40µM*	1	13µM*	28µM*
CCN(C(=O)C(=O)Nc1ccc2nc3n(c(=O)c2c1)CCCCC3)c1ccc(F)cc1	-4%	-11%	.	.	-1%	2%[59 µM]
CN(C)c1ccc(CN(Cc2ccco2)C(=O)c2ccc(C(C)(C)C)cc2)cc1	9%	-23%	.	.	-17%	11µM*
COCCSc1ccccc1C(=O)Nc1ccc(Br)cc1	-8%	-10%	-19%	-8	-2%	20µM*
N[C@@H](C(=O)O)c1ccc(C(=O)O)cc1	-3%	-8%	4%	2	-3%	.
Cc1ccc(C(=O)C[n+]2ccc3ccccc3c2)cc1	-6%	-18%	0%	-1	?	-37%
O=C(CNCc1ccc(Cl)cc1)Nc1ccc(C(=O)N2CCCCC2)cc1	.	.	?	3	.	7.1µM*
CCc1c(C)sc(NC(=O)OC)c1C(N)=O	-4%	-2%	0%	1	-1%	.
CC(=O)NC(NC(=S)Nc1ccc(S(N)(=O)=O)cc1)C(Cl)(Cl)Cl (stereo not given)	-1%	-7%	15%	3	-7%	45µM*
COc1cc(NC(=O)Cc2ccccc2)ccc1NC(=O)Cc1ccccc1	.	.	5%	-3	.	.
Cc1cnc(NC(=O)Cc2ccc(C)c(C)c2)s1	.	.	14%	-2	.	-6%
CCOC(=O)c1c(-c2ccc(C)o2)csc1NC(=S)NC(=O)N(C)C	-6%	?	56µM*	1	?	?
O=c1c2ccccc2nc(N2CCN(c3cccc(Cl)c3)CC2)n1-c1ccccc1	-5%	-18%	.	.	-14%	0%[59 µM]
COc1ccc(-c2nc(CCNC(=O)c3cccs3)cs2)cc1OC	-7%	-11%	.	.	-13%	8%[59 µM]
Cc1ccc(S(=O)(=O)N2CCOCC2)cc1NC(=O)COC(=O)COc1cccc2c1OC(C)(C)C2	.	.	.	.	.	-37%
CN(C)CCN(C(=O)c1ccc2c(c1)OCCO2)c1nc2cc3c(cc2s1)OCO3	.	.	-10%	1	.	.
O=C(Cn1nnc(-c2ccccc2)n1)NNC(=O)c1ccc(Br)cc1	6%	6%	10%	1	-7%	16%
CC(C)c1nc(N2CCN(C(=O)c3ccco3)CC2)c2c3c(sc2n1)CCCC3	?	-9%	-19%	5	?	-22%[59 µM]

Screens: PubChem, National Center for Advancing Translational Sciences (NCATS)
